Values joined by “and” are separate entries in the source; they are usually repeats but may differ in a detail not shown here. Identical values can stand only once. About 2,000 (36%) of roughly 5,500 compounds were called active. About 18% were inconclusive and are not listed. No stated cut-off is given here; in the data, active means normalized growth mostly below about 0.91 (no sharp cut-off); inconclusive means no clear call, values can overlap the other calls; inactive means mostly above about 0.92. The list shows a part of the results.
Experiment: chemical genetic growth profiling, strain panel (AID 1159580);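 further: tested at 20 µM; growth read once vehicle control cultures reached saturation at 30 °C; 1 = growth at the plate median or of vehicle wells; lower values mean less growth of the strain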
Details: growth OD

Measured: normalized growth

C/C1=C\CCC(=O)C2CC(C)(C)C2CC1 (stereo unspecified)
inactive: S. cerevisiae deletion strains, locus YBR021W, strain FUR4, hits give low values 0.997 | S. cerevisiae deletion strains, locus YBR229C, strain ROT2, hits give low values 1.02 | S. cerevisiae deletion strains, locus YCL029C, strain bik1, hits give low values 1.03 | S. cerevisiae deletion strains, locus YDL035C, strain GPR1, hits give low values 0.999 | S. cerevisiae deletion strains, locus YDL074C, strain BRE1, hits give low values 1.02 | S. cerevisiae deletion strains, locus YDL101C, strain DUN1, hits give low values 1.03 | S. cerevisiae deletion strains, locus YDL134C, strain PPH21, hits give low values 1.04 | S. cerevisiae deletion strains, locus YDL185W, strain tfp1, hits give low values 1.03 | S. cerevisiae deletion strains, locus YDL192W, strain arf1, hits give low values 1.01 | S. cerevisiae deletion strains, locus YDR101C, strain arx1, hits give low values 1 | S. cerevisiae deletion strains, locus YDR162C, strain NBP2, hits give low values 1.03 | S. cerevisiae deletion strains, locus YDR318W, strain mcm21, hits give low values 1.03 | S. cerevisiae deletion strains, locus YDR388W, hits give low values 1.03 | S. cerevisiae deletion strains, locus YDR502C, strain sam2, hits give low values 1.03 | S. cerevisiae deletion strains, locus YEL061C, strain CIN8, hits give low values 1.02 | S. cerevisiae deletion strains, locus YER110C, hits give low values 1.04 | S. cerevisiae deletion strains, locus YER155C, strain BEM2, hits give low values 1.01 | S. cerevisiae deletion strains, locus YER167W, strain BCK2, hits give low values 1.01 | S. cerevisiae deletion strains, locus YGL078C, strain dbp3, hits give low values 1.02 | S. cerevisiae deletion strains, locus YGL086W, strain mad1, hits give low values 1.02 | S. cerevisiae deletion strains, locus YGL248W, strain PDE1, hits give low values 1.03 | S. cerevisiae deletion strains, locus YGR135W, strain pre9, hits give low values 1.07 | S. cerevisiae deletion strains, locus YGR252W, strain gcn5, hits give low values 1 | S. cerevisiae deletion strains, locus YHR030C, strain SLT2, hits give low values 1.02 and 1.01 | S. cerevisiae deletion strains, locus YHR079C, strain IRE1 (second series), hits give low values 1.02 | S. cerevisiae deletion strains, locus YHR079C, strain IRE1, hits give low values 1.01 | S. cerevisiae deletion strains, locus YHR094C, strain hxt1, hits give low values 1.02 | S. cerevisiae deletion strains, locus YHR129C, strain ARP1, hits give low values 1.01 | S. cerevisiae deletion strains, locus YHR200W, strain rpn10, hits give low values 1.03 | S. cerevisiae deletion strains, locus YIL066C, strain RNR3, hits give low values 1.02 | S. cerevisiae deletion strains, locus YIL073C, strain SPO22, hits give low values 1.08 | S. cerevisiae deletion strains, locus YIL125W, strain kgd1, hits give low values 1.02 | S. cerevisiae deletion strains, locus YIR030C, strain dcg1, hits give low values 1.02 | S. cerevisiae deletion strains, locus YJL095W, strain BCK1, hits give low values 1.07 and 1.02 | S. cerevisiae deletion strains, locus YJL134W, strain LCB3, hits give low values 1.02 | S. cerevisiae deletion strains, locus YJL168C, strain set2, hits give low values 1.02 | S. cerevisiae deletion strains, locus YJL187C, strain SWE1 (second series), hits give low values 1.04 | S. cerevisiae deletion strains, locus YJR043C, strain POL32, hits give low values 1.01 | S. cerevisiae deletion strains, locus YJR066W, strain TOR1, hits give low values 0.954 | S. cerevisiae deletion strains, locus YKL009W, strain mrt4, hits give low values 0.982 | S. cerevisiae deletion strains, locus YKL068W, hits give low values 1.02 | S. cerevisiae deletion strains, locus YKL085W, strain MDH1 (second series), hits give low values 1.01 | S. cerevisiae deletion strains, locus YKL085W, strain MDH1, hits give low values 1.01 | S. cerevisiae deletion strains, locus YKL190W, strain CNB1, hits give low values 1.01 | S. cerevisiae deletion strains, locus YKR001C, strain vps1, hits give low values 1.04 | S. cerevisiae deletion strains, locus YLR039C, strain RIC1, hits give low values 1.09 | S. cerevisiae deletion strains, locus YLR058C, strain SHM2, hits give low values 1.02 | S. cerevisiae deletion strains, locus YLR102C, strain apc9, hits give low values 1.02 | S. cerevisiae deletion strains, locus YLR113W, strain HOG1, hits give low values 1.03 | S. cerevisiae deletion strains, locus YLR262C, strain YPT6, hits give low values 1.1 | S. cerevisiae deletion strains, locus YLR268W, strain sec22, hits give low values 1.01 | S. cerevisiae deletion strains, locus YLR342W, strain FKS1 (second series), hits give low values 1.03 | S. cerevisiae deletion strains, locus YLR371W, strain rom2, hits give low values 1.04 | S. cerevisiae deletion strains, locus YLR418C, strain cdc73, hits give low values 1.04 | S. cerevisiae deletion strains, locus YML016C, strain PPZ1, hits give low values 1.03 | S. cerevisiae deletion strains, locus YML032C, strain rad52, hits give low values 1.02 | S. cerevisiae deletion strains, locus YML124C, strain tub3, hits give low values 1.02 | S. cerevisiae deletion strains, locus YMR078C, strain ctf18, hits give low values 1.02 | S. cerevisiae deletion strains, locus YMR223W, strain ubp8, hits give low values 1.01 | S. cerevisiae deletion strains, locus YMR307W, strain GAS1, hits give low values 1.09 | S. cerevisiae deletion strains, locus YNL067W, strain RPL9B, hits give low values 1.03 | S. cerevisiae deletion strains, locus YNL183C, strain NPR1, hits give low values 0.954 | S. cerevisiae deletion strains, locus YNL233W, strain BNI4, hits give low values 1.05 | S. cerevisiae deletion strains, locus YNL250W, strain rad50, hits give low values 1.07 | S. cerevisiae deletion strains, locus YNL271C, strain bni1, hits give low values 1.02 | S. cerevisiae deletion strains, locus YNL298W, strain CLA4, hits give low values 1.01 | S. cerevisiae deletion strains, locus YNL307C, strain MCK1, hits give low values 1.03 | S. cerevisiae deletion strains, locus YNR052C, strain pop2, hits give low values 1.04 | S. cerevisiae deletion strains, locus YOL006C, strain TOP1, hits give low values 1.1 | S. cerevisiae deletion strains, locus YOL012C, strain htz1 1.02 | S. cerevisiae deletion strains, locus YOL147C, strain pex11, hits give low values 1.01 | S. cerevisiae deletion strains, locus YOR061W, strain CKA2, hits give low values 1.02 | S. cerevisiae deletion strains, locus YOR069W, strain VPS5, hits give low values 1.02 | S. cerevisiae deletion strains, locus YOR136W, strain idh2, hits give low values 1.02 | S. cerevisiae deletion strains, locus YOR144C, strain elg1, hits give low values 1.02 | S. cerevisiae deletion strains, locus YOR184W, strain ser1, hits give low values 1 | S. cerevisiae deletion strains, locus YOR231W, strain MKK1, hits give low values 1 | S. cerevisiae deletion strains, locus YOR316C, strain cot1, hits give low values 1.03 | S. cerevisiae deletion strains, locus YPL055C, strain LGE1, hits give low values 1.05 | S. cerevisiae deletion strains, locus YPL256C, strain CLN2, hits give low values 0.999 | S. cerevisiae deletion strains, locus YPR119W, strain clb2, hits give low values 1.02 | S. cerevisiae deletion strains, locus YPR141C, strain kar3, hits give low values 1.03 | S. cerevisiae deletion strains, locus YPR163C, strain tif3, hits give low values 1.02 | S. cerevisiae deletion strains, locus YPR167C, strain met16, hits give low values 1.02 | S. cerevisiae deletion strains, strain wtn01, hits give low values 1.02 | S. cerevisiae strains, strain wild type, hits give low values 1.03

— PubChem BioAssay AID1159580 (chemical genetic matrix, 2015)
